Test results published in PubChem BioAssay AID624263 (National Center for Advancing Translational Sciences (NCATS), 2012).
Among all 410,000 compounds or so, about 820 (0.2%) were called active. Roughly 2% stayed inconclusive and do not appear here. Many of the other results were omitted from the sample, so actives are more common in it than they were. A number with no mark means an inactive call. Calls come from the whole dose curve; as a rule, active = well fitted activation curve with a large enough effect; inconclusive = small, poorly fitted or top-dose-only effect; inactive = flat fitted curve, though single readings scatter; cell line not stated here.

assay: A Quantitative High throughput Screen to Identify Chemical Modulators of PINK1 Expression; conditions: PINK1 immunofluorescence, high-content cytometry, 24 h; series mostly up to 76.6 µM; activation (PINK1 increase): at the top concentration; note: nearly all actives have a fitted effect of over 65% in size; for activation (PINK1 increase): % of control where 0% means no effect
Description: The overall goal of this project is to develop new tools for understanding and treating the mitochondrial basis for neurodegenerative disease such as Parkinson's disease (PD). The PINK1 campaign was developed from recent data pointing towards mitochondrial dysfunction as a major contributor to dopaminergic neuron loss. The discovery of PINK1/Parkin mediated mitophagy has highlighted the potential for mitochondrial quality control as a novel target for therapeutic intervention. […] A second aim of this project is the development of chemical probes to study the mechanics of mitochondrial quality control. As the PINK1/Parkin mitophagy pathway is a relative recent discovery, no specific chemical probes are available that modulate the process. Presently, only crude tools that cause nonspecific mitochondrial damage are available. To advance the understanding of mitophagy, specific, well characterized chemicals that target various steps of mitophagy regulation need to be developed. New chemical probes may have the ability to dynamically manipulate mitophagy in model organisms such as rodents and zebrafish, advancing our understanding of the process in development and disease. This HTS campaign seeks to discover an activator of PINK1 expression by modulation at the level of post-translational processing.
The PINK1 assay determines the amount and localization of PINK1 protein in a cell using a combination of immunofluorescence and cell staining. The goal of the assay is to determine small molecules that can increase the expression of Pink1 on or inside the cell's mitochondria (ideally without mitochondrial depolarization) using a stable cell line. Since PINK1 protein is rapidly degraded in un-perturbed cells, compounds that induce the enhancement of PINK1 protein expression are identified by determining PINK1 immunofluorescence in conjunction with a mitochondrial, cell, and nuclear marker post fixation. To facilitate rapid high content screening, the primary assay is run in a decision-based HTS mode where compound titration data collected by laser-scanning microplate cytometers is processed and only promising compound series are passed off for high content drill down.
1 Add cells to black, clear-bottom, low-base 1536-well plates 6 uL (250 cells/well)
2 Incubate in TC incubator (12 hours)
3 Pin compounds or DMSO controls 23 nL (5 concentrations per compound set)
4 Dispense CCCP to control columns
5 Incubate in TC incubator 24 hours
6 Aspirate media and fix cells (5 uL of fixative containing nuclear dye)
7 Incubate 15 minutes at RT
8 Wash in PBSTween (12 uL/well)
9 Wash in PBSTriton (12 uL/well)
10 Aspirate wash and add Blocking buffer (4 uL/well)
12 Aspirate block and add primary antibodies 3.5 (uL/well)
13 Incubate 12 hours at 10 degrees C
14 Wash in PBSTween-20 two times (12 uL/well)
15 Aspirate wash and add secondary antibodies (12 uL/well)
17 Wash in PBSTween (12 uL/well)
18 Wash in PBSTween with cell stain (12 uL/well)
19 Read plates on Acumen EX3 and determine Wells2Cells coordinates
Potency is the fitted concentration of half-maximal effect.

Compound	activation (PINK1 increase)	Potency
CCCOc1ccc(F)cc1-c1cc(C(=O)Nc2ccc(F)c(Cl)c2)[nH]n1		39.8 µM (active)
Cc1cc(C2=NNC(=Nc3ccc(S(=O)(=O)N4CCOCC4)cc3)SC2)c(C)n1CC1CCCO1 (configuration not stated)		35.5 µM (active)
CCCCn1c(SCC(=O)NCCc2ccc(OC)c(OC)c2)nc2c1c(=O)n(C)c(=O)n2C		3.98 µM (active)
Cc1nc2cc(NC(=O)[C@@H]3C[C@@H](Sc4ccccn4)CN3Cc3ccccc3C)ccc2s1	0.376%	
COCC(C)NC(=O)c1ccc(-n2nc(C(F)(F)F)cc2-c2cccs2)cc1 (configuration not stated)	-2.38%	
CCc1cccc(NC(=S)N(CCN(C)C)C2CCN(C(C)C)CC2)c1	-1.23%	
COc1ccccc1C(=O)N[C@@H]1c2ccccc2C2(CCN(C(=O)c3csnn3)CC2)[C@H]1OC	-0.317%	
COc1cc(OC)c(/C=C/c2ccnc3ccccc23)c(OC)c1	8.99%	
O=C(CSc1nc2ccccc2c(=O)n1CCCO)NC1CC1	0.89%	
COc1ccc(S(=O)(=O)N2CCC(C(=O)NCc3ccco3)CC2)cc1C	-0.254%	
COc1ccc(OC)c2sc(N3CCN(C(=O)C4COc5ccccc5O4)CC3)nc12 (configuration not stated)	-0.0279%	
COc1ccc2[nH]cc(CCNc3ncnc4ccc(-c5ccc(C(=O)N(C)C)cc5)cc34)c2c1	1.44%	
CC(C)S(=O)(=O)c1csc(NC(=O)Nc2ccc(Cl)cc2)c1Cl		15.8 µM (active)
O=C(CCc1ccccc1)Nc1ccc(NC(=O)C2CCCCC2)nc1	9.37%	
Cc1cccc2c3c(ccc12)C1=C(C(=O)C3=O)C(C)CO1 (configuration not stated)	8.81%	
CCOc1ccc2c(c1)cc(CN(C(=O)CC)C1CCCCC1)c1nnnn12	-2.48%	
C[C@@H]1CN(Cc2ccc3c(c2)CN(Cc2ccc(Oc4ncccn4)cc2)CCO3)C[C@H](C)O1	0.0196%	
Cc1cccc(CNC(=O)c2cnn(-c3nccc(-c4ccccc4F)n3)c2C2CC2)n1	-0.292%	
COc1ccccc1-c1ccc(C(=O)N(C)C(C)c2ccon2)c(N2CCN(c3ccccc3F)CC2)n1 (configuration not stated)	1.15%	
O=C(NN=Cc1ccccc1O)NN=Cc1ccccc1O		0.891 µM (active)
O=C(Nc1ccc(N2CCN(C(=O)c3ccccc3)CC2)c(Cl)c1)c1cccnc1	-3.19%	
Cc1ccc(C(=O)Nc2nc(-c3ccccc3)ns2)cc1	14.4%	
CC(C)C(=O)NC(C)c1nnc2n1CCN(Cc1cccc3ncccc13)CC2 (configuration not stated)	-0.848%	
COc1ccc(Oc2ncc3nc(-c4ccc(F)cc4)c(=O)n(C)c3n2)cc1	-0.15%	
C=C1C=C(C)n2ncc(C(=O)Nc3ccccc3O)c2N1	1.83%	
Cc1ccc(NC(=O)COC(=O)C2CC2)cc1S(=O)(=O)N1CCOCC1	0.894%	
COc1ccc2c(c1)CCc1cnc(-n3ncc(C(=O)NCc4cccnc4)c3C3CC3)nc1-2	0.559%	
